Measured values from PubChem BioAssay.
Values joined by “and” are separate entries in the source; they are usually repeats but may differ in a detail not shown here. Equal entries are not always repeated. Results filed as inconclusive are left out. Active and inactive are the calls of the source. Unless noted, the rule behind the calls is not given here.

Legend:
[1] = EMT-state selective cytotoxicity in co-culture – imaging, PC-3E GFP, TEM4-18 mCherry, primary screen (AID 1345086;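 active = compounds killing one labelled cell type while sparing the other, by normalised counts and ratio limits, not self-fluorescent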;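 for all read-outs here: cells exposed to compound for 72 h before imaging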;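 for red/green cell ratio (normalised): normalised mesenchymal count divided by normalised epithelial count so high means epithelial killing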); details: PC-3E GFP / TEM4-18 mCherry co-culture, imaging cell counts, at 1 µM; for red/green cell ratio (normalised): actives lie on both sides
[2] = system: Aerobactin synthetase IucA (Klebsiella pneumoniae hvKP1); test: IucA enzyme inhibition, primary screen, biochemical, Spectrum library (AID 1346200); details: malachite green pyrophosphate, A620, at 8 µM, stronger effect = lower value;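 note: 100% = wells without compound and 0% = wells lacking enzyme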
[3] = molecular target: Mitogen-activated protein kinase 7 (Homo sapiens) (UniProt Q13164); test: Gal4-ERK5 driven luciferase induction – cell-based, HTS, primary screen (AID 1508626;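 active = luciferase signal above three times the same-plate solvent-only control wells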;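 note: luciferase driven by Gal4-ERK5 fusion binding five Gal4 sites before minimal TATA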); details: HeLa Gal4-ERK5 transactivation, 18 h, at 5 µM, stronger effect = higher value
[4] = viability loss with induced miR-34 in A549 – imaging, A549 dox-inducible miR-34, nuclei and caspase counts, primary screen (AID 1347080;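 active = compounds whose cell count with miR-34 switched on is under 0.7 times the count with it off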); details: A549 miR-34 inducible, Hoechst nuclei count, 48 h
[5] = P. berghei load reduction in hepatocytes – cell-based, HepG2, luciferase luminescence, HepG2 viability, primary screen (AID 624349; in the data active = parasite load remaining mostly below about 12%, no sharp cut-off; inactive = mostly above about 10%;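 note: 100% = mean of DMSO negative control wells on the same plate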); details: P. berghei liver stage in HepG2, luciferase luminescence, concentration not given here; parasite load remaining: stronger effect = lower value; viability: measured here: HepG2 viability without parasites
[6] = molecular target: ATP-dependent translocase ABCB1 (Homo sapiens) (UniProt P08183); test: P-glycoprotein substrate transport blockade – cell-based (AID 377; in the data active = fluorescence slope change above about 50%); details: MDR1-expressing cells, fluorescent substrate accumulation slope; stronger effect = higher value; concentration not given here
[7] = compounds altering viability of human ES cells (AID 493140); details: human embryonic stem cell survival screen; stronger effect = higher value;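 note: cells exposed to compounds for four days before counting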
[8] = MELAS cybrid and Rieske KO viability enhancers – cell-based, MELAS cybrids, Rieske KO mouse fibroblasts, CellTiter-Glo, primary screen (AID 1508586;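 active = mean z-score across replicates of 1.96 or higher in either the MELAS or the Rieske mutant cell line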;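 note: z relative to plate mean and SD of compound and empty wells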); details: low glucose
[9] = compounds altering circadian rhythm period length – cell-based, LOPAC library, luminescence reporter (AID 2774); details: circadian reporter cells, at 7 µM, actives lie on both sides;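 note: values are relative to mean of DMSO wells on each plate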
[10] = system: Hepatitis C virus NS3 helicase; test: blockers of NS3h binding to ssDNA – biochemical, fluorescence polarization, LOPAC1280 library, primary screen (AID 687035; in the data active = inhibition above about 37%); details: Purified HCV NS3 helicase, Cy5-dT15 ssDNA binding fluorescence polarization; stronger effect = higher value; concentration not given here
[11] = compounds altering Cy5-DNA-NS3h complex signal – biochemical, LOPAC1280, artefact control for HCV NS3 helicase inhibitor project (AID 687037); details: Cy5-DNA-NS3h complex fluorescence interference counterscreen
[12] = system: Aerobactin synthetase IucA (Klebsiella pneumoniae, hypervirulent); test: biochemical IucA inhibition screen of LOPAC library by absorbance (AID 1346212); details: IucA enzyme assay, absorbance (OD) readout; stronger effect = lower value;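 tested at 8 µM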;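 note: 100% = no compound wells and 0% = no enzyme wells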
[13] = blockers of cellular phospholipid synthesis – cell-based, LOPAC library, screen 4, primary screen (AID 1347384); details: animal cells, phospholipid biosynthesis inhibition screen; at 10 µM
[14] = galactose survival enhancers in mitochondrial complex I cybrids – cell-based, galactose medium, ATP luminescence, primary screen (AID 1645843;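 active = z-score of at least 1.8 in each of two replicates, scored against plate mean and spread of sample wells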;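 note: positive z means more ATP and so rescue of galactose-driven cybrid death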); details: complex I mutant cybrid cells, 72 h, stronger effect = higher value
[15] = measured here: epithelial PC-3E GFP cell survival
[16] = measured here: mesenchymal TEM4-18 mCherry cell survival
[17] = measured here: relative caspase fold change +Dox/-Dox
[18] = measured here: total cells with miR-34 induction, stronger effect = lower value
[19] = measured here: total cells without miR-34 induction

Sequence of Mitogen-activated protein kinase 7 (Homo sapiens) (Q13164 whole entry, looked up, the tested form may be a part): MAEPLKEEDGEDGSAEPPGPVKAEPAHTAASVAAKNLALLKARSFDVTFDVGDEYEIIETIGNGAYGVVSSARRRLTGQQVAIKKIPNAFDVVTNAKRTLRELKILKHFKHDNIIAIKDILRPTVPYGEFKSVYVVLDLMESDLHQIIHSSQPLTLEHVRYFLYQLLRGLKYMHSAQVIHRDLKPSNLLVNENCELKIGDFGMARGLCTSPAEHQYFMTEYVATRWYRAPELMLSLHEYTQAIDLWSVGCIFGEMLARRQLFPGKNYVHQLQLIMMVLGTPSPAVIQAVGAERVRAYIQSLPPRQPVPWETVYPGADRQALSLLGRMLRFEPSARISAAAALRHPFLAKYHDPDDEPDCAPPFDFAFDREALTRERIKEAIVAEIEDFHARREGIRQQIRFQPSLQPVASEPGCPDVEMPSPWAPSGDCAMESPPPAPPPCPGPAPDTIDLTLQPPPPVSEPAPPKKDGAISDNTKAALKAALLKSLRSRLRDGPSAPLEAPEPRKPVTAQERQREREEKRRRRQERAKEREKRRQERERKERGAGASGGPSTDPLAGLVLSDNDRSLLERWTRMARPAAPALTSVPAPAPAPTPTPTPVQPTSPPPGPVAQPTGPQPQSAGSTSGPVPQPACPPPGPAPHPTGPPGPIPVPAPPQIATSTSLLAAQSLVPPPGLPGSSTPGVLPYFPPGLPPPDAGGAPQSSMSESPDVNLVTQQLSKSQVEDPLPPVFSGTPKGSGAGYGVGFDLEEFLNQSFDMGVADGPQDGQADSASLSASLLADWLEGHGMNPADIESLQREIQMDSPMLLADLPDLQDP
Sequence of ATP-dependent translocase ABCB1 (Homo sapiens) (P08183 whole entry, looked up): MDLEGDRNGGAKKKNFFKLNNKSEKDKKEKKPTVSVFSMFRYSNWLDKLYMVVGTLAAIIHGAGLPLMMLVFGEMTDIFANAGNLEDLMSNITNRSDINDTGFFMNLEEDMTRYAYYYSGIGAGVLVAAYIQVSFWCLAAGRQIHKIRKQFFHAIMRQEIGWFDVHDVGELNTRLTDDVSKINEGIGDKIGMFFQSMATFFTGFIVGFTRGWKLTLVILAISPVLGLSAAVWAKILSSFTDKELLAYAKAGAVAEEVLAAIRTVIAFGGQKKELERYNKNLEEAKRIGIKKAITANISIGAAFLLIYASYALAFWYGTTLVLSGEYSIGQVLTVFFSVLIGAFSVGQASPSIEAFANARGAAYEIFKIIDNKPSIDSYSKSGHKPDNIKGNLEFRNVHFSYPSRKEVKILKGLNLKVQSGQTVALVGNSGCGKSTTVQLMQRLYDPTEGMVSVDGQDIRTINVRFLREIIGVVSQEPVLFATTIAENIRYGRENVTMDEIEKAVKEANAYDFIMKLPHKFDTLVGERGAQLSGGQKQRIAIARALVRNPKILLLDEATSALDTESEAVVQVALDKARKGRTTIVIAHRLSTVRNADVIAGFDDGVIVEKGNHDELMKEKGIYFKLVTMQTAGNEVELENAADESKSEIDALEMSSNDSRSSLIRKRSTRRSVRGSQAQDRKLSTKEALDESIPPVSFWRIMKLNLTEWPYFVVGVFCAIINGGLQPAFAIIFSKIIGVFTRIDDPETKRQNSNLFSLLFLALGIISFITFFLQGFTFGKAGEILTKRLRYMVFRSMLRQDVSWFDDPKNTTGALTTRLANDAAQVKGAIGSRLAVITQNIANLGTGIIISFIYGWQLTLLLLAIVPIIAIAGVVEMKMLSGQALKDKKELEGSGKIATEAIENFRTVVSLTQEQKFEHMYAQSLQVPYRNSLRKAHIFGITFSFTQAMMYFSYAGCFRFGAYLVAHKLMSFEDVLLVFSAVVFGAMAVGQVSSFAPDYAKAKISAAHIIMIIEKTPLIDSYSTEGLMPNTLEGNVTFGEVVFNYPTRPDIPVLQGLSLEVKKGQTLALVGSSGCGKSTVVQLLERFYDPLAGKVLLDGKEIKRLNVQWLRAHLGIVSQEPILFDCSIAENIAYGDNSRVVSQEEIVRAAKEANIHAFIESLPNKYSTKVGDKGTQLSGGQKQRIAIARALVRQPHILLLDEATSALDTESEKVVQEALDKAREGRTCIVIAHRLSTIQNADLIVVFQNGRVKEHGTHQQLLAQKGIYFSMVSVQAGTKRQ

C[C@H]1C[C@@H](O)[C@]2(O)[C@@]13CC(=O)OC[C@@]2(C)[C@](C)(O)C(=O)C3
red/green cell ratio (normalised) [1]: 1.18 (inactive)
normalised cell number [1, 15]: 0.96
normalised cell number [1, 16]: 1.13
activity remaining [2]: 127% (inactive)
luciferase signal [3]: 188 AU (inactive)

C[C@]12CC[C@H](O)CC1=CCC1C2CC[C@]2(C)C(=O)CC[C@@H]12 (stereo partly specified)
red/green cell ratio (normalised) [1]: 0.71 (inactive)
normalised cell number [1, 15]: 1.37
normalised cell number [1, 16]: 0.97
fold change ([4]; stronger effect = lower value): 0.933 (inactive)
fold change [4, 17]: 1.12
cell count [4, 18]: 7350
cell count [4, 19]: 7880

CC(=O)O[C@@H]1CC[C@]2(C)C3CC[C@]4(C)C(=O)CCC4C3CC[C@H]2C1 (stereo partly specified)
parasite load remaining [5]: 51% (inactive)
viability [5]: 94%
red/green cell ratio (normalised) [1]: 1.18 (inactive)
normalised cell number [1, 15]: 0.95
normalised cell number [1, 16]: 1.12
activity remaining [2]: 99.4% (inactive)

CC(=O)O[C@H]1CC[C@@]2(C)C(=CCC3C2CC[C@]2(C)C(=O)CCC32)C1 (stereo partly specified)
parasite load remaining [5]: 162% (inactive)
viability [5]: 84.8%
red/green cell ratio (normalised) [1]: 0.81 (inactive)
normalised cell number [1, 15]: 1.28
normalised cell number [1, 16]: 1.04
activity remaining [2]: 103% (inactive)

CN(C)Cc1c[nH]c2ccccc12
fluorescence slope change [6]: 124% (active)
survival [7]: 7.33 (inactive)
parasite load remaining [5]: 169% (inactive) and 78.1% (inactive)
viability [5]: 115% and 79.2%
red/green cell ratio (normalised) [1]: 1.08 (inactive)
normalised cell number [1, 15]: 0.84
normalised cell number [1, 16]: 0.9
fold change ([4]; stronger effect = lower value): 0.891 (inactive) and 0.984 (inactive)
fold change [4, 17]: 2.07 and 0.28
cell count [4, 18]: 8410 and 7970
cell count [4, 19]: 9440 and 8100
z-score ([8]; MELAS cybrid survival, CellTiter-Glo 48 h, stronger effect = higher value): -0.265 (inactive)
z-score ([8]; Rieske KO mouse fibroblast survival, CellTiter-Glo 72 h): 0.0463

COC(C)(C)CCC[C@H](C)C/C=C/C(C)=C/C(=O)OC(C)C
red/green cell ratio (normalised) [1]: 0.86 (inactive)
normalised cell number [1, 15]: 1.2
normalised cell number [1, 16]: 1.03
activity remaining [2]: 109% (inactive)
luciferase signal [3]: 72 AU (inactive)

COC1=CC(=O)OC(/C=C/c2ccccc2)C1 (stereo unspecified)
red/green cell ratio (normalised) [1]: 0.84 (inactive)
normalised cell number [1, 15]: 0.94
normalised cell number [1, 16]: 0.79
fold change ([4]; stronger effect = lower value): 0.833 (inactive)
fold change [4, 17]: 1.16
cell count [4, 18]: 4840
cell count [4, 19]: 5810

CS(=N)(=O)CC[C@H](N)C(=O)O (stereo partly specified)
period change [9]: -0.08 h (inactive)
survival [7]: 9.75 (inactive)
parasite load remaining [5]: 18.6% (inactive) and 51.3% (inactive)
viability [5]: 102% and 77.3%
inhibition [10]: -3% (inactive)
fluorescence ratio (interference) [11]: 1 (inactive)
red/green cell ratio (normalised) [1]: 0.94 (inactive)
normalised cell number [1, 15]: 1.08
normalised cell number [1, 16]: 1.02
remaining activity [12]: 115% (inactive)
fold change ([4]; stronger effect = lower value): 1.04 (inactive) and 0.811 (inactive)
fold change [4, 17]: 0.701 and 1.11
cell count [4, 18]: 10400 and 8780
cell count [4, 19]: 9920 and 10800
outcome [13]: inactive
z-score [14]: 0.45 (inactive)

C=CCc1ccc(OC)cc1
red/green cell ratio (normalised) [1]: 1.02 (inactive)
normalised cell number [1, 15]: 0.96
normalised cell number [1, 16]: 0.99
activity remaining [2]: 107% (inactive)
luciferase signal [3]: 52 AU (inactive)

C[N+]1(C)C2CCC1CC(OC(=O)C(CO)c1ccccc1)C2 (stereo unspecified)
period change [9]: 0.05 hour (inactive) and -0.075 hour (inactive)
survival [7]: 5.08 (inactive)
parasite load remaining [5]: 37.4% (inactive)
viability [5]: 106%
inhibition [10]: -4% (inactive) and -3% (inactive)
fluorescence ratio (interference) [11]: 1 (inactive)
red/green cell ratio (normalised) [1]: 1.05 (inactive)
normalised cell number [1, 15]: 0.95
normalised cell number [1, 16]: 1
remaining activity [12]: 112% (inactive)
fold change ([4]; stronger effect = lower value): 1.08 (inactive) and 0.98 (inactive) and 0.858 (inactive)
fold change [4, 17]: 1.57 and 0.863 and 5.64
cell count [4, 18]: 9760 and 10000 and 10600
cell count [4, 19]: 9050 and 10200 and 12400
outcome [13]: inactive
z-score [14]: 0.49 (inactive) and 0.65 (inactive)
